# Assay results published in publication PMC8384837, “Expanding the binding specificity for RNA recognition by a PUF domain”.
# Positions count from the first letter of the chain named.
# What was measured:
# Experiment in all cases: yeast three-hybrid, YBZ-1, SC-Leu-His + 0.5 mM 3-AT, 4 days
# Settings in all cases: tags: N-Gal4 AD-HA kept; label: inside an RPR1-promoter hybrid RNA with tandem MS2 sites; ssRNA
# [1] = molecular target: PUM1 PUF domain R8-AHR (Homo sapiens, UniProt Q14671 828-1176, N1122A;Y1123H;Q1126R)
# In short: (§1)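 The interaction score is the logarithmic change in variant frequency from input to selection. It uses log2, with a pseudocount of 1 for absent variants, and frequencies came from PCR-amplified, Illumina-sequenced repeat regions. The libraries were Pumilio-1 PUF domains randomized at the three base-contacting residues per repeat, co-expressed with matching RNA elements in strain YBZ-1 (LexA–MS2 coat fusion, HIS3 reporter). Plating lasted four days on SC-Leu (input) or SC-Leu-His + 0.5 mM 3-AT (selection).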
# [2] = molecular target: PUM1 PUF domain R5-KLT (Homo sapiens, UniProt Q14671 828-1176, C1007K;R1008L;Q1011T)
# In short: as §1
# [3] = molecular target: PUM1 PUF domain R5-RCS (Homo sapiens, UniProt Q14671 828-1176, C1007R;R1008C;Q1011S)
# In short: as §1
# [4] = molecular target: T1, PUM1 PUF domain R6-VFV (Homo sapiens, UniProt Q14671 828-1176, N1043V;Y1044F;Q1047V)
# T1 sequence: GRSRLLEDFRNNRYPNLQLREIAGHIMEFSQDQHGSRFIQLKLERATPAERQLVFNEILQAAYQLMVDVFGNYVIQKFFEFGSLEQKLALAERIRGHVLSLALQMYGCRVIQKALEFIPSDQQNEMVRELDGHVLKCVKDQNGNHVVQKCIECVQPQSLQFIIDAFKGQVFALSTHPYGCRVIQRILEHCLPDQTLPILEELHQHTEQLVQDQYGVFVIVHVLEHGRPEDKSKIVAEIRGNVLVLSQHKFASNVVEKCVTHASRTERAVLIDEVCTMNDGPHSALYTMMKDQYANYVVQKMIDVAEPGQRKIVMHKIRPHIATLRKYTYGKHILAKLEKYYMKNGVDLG
# In short: as §1
# [5] = molecular target: PUM1 PUF domain R3-DYV (Homo sapiens, UniProt Q14671 828-1176, C935D;R936Y;Q939V)
# In short: as §1
# [6] = molecular target: T2, PUM1 PUF domain R6-WYR (Homo sapiens, UniProt Q14671 828-1176, N1043W;Q1047R)
# T2 sequence: T1 sequence with V216W, F217Y, V220R
# In short: as §1
# [7] = molecular target: PUM1 PUF domain R3-GWS (Homo sapiens, UniProt Q14671 828-1176, C935G;R936W;Q939S)
# In short: as §1
# [8] = molecular target: PUM1 PUF domain R1-TTR (Homo sapiens, UniProt Q14671 828-1176, S863T;R864T;Q867R)
# In short: as §1
# [9] = molecular target: PUM1 PUF domain R5-DHI (Homo sapiens, UniProt Q14671 828-1176, C1007D;R1008H;Q1011I)
# In short: as §1
# [10] = molecular target: PUM1 PUF domain R3-FIA (Homo sapiens, UniProt Q14671 828-1176, C935F;R936I;Q939A)
# In short: as §1
sequence,measurement,setting,value
GGCUAGAACUAGUGGAUCCCCCGGCGCCCGGCGGCUCGAGCCCGGGUAAGCGUAAAUAGUCUGCAUGCCGCCGGGCGCCAUGCCUGCAGGUCGACUCUAGAAAACAUG,binding signal,[1],3.45 log2 enrichment (interaction score)
GGCUAGAACUAGUGGAUCCCCCGGCGCCCGGCGGCUCGAGCCCGGGUAAGUGUCAAUAGUCUGCAUGCCGCCGGGCGCCAUGCCUGCAGGUCGACUCUAGAAAACAUG,binding signal,[2],2.35 log2 enrichment (interaction score)
same,binding signal,[3],3.59 log2 enrichment (interaction score)
GGCUAGAACUAGUGGAUCCCCCGGCGCCCGGCGGCUCGAGCCCGGGUAAGUGUAAAUAGUCUGCAUGCCGCCGGGCGCCAUGCCUGCAGGUCGACUCUAGAAAACAUG,binding signal,[4],1.55 log2 enrichment (interaction score)
same,binding signal,[5],5.65 log2 enrichment (interaction score)
same,binding signal,[6],5.27 log2 enrichment (interaction score)
same,binding signal,[7],5.13 log2 enrichment (interaction score)
GGCUAGAACUAGUGGAUCCCCCGGCGCCCGGCGGCUCGAGCCCGGGUAAGUGUAAAUGGUCUGCAUGCCGCCGGGCGCCAUGCCUGCAGGUCGACUCUAGAAAACAUG,binding signal,[8],2.5 log2 enrichment (interaction score)
GGCUAGAACUAGUGGAUCCCCCGGCGCCCGGCGGCUCGAGCCCGGGUAAGUGUUAAUAGUCUGCAUGCCGCCGGGCGCCAUGCCUGCAGGUCGACUCUAGAAAACAUG,binding signal,[3],2.74 log2 enrichment (interaction score)
same,binding signal,[9],4.16 log2 enrichment (interaction score)
GGCUAGAACUAGUGGAUCCCCCGGCGCCCGGCGGCUCGAGCCCGGGUAAGUGUAAGUAGUCUGCAUGCCGCCGGGCGCCAUGCCUGCAGGUCGACUCUAGAAAACAUG,binding signal,[10],3.2 log2 enrichment (interaction score)
same,binding signal,[7],1.75 log2 enrichment (interaction score)
GGCUAGAACUAGUGGAUCCCCCGGCGCCCGGCGGCUCGAGCCCGGGUAAGUGAAAAUAGUCUGCAUGCCGCCGGGCGCCAUGCCUGCAGGUCGACUCUAGAAAACAUG,binding signal,[4],5.24 log2 enrichment (interaction score)
GGCUAGAACUAGUGGAUCCCCCGGCGCCCGGCGGCUCGAGCCCGGGUAAGUGUAAUUAGUCUGCAUGCCGCCGGGCGCCAUGCCUGCAGGUCGACUCUAGAAAACAUG,binding signal,[5],3.08 log2 enrichment (interaction score)
same,binding signal,[7],1.22 log2 enrichment (interaction score)
GGCUAGAACUAGUGGAUCCCCCGGCGCCCGGCGGCUCGAGCCCGGGUAAGUGUAAAUCGUCUGCAUGCCGCCGGGCGCCAUGCCUGCAGGUCGACUCUAGAAAACAUG,binding signal,[8],4.01 log2 enrichment (interaction score)
